Experimental data: PubChem BioAssay (NCATS)
Records with an inconclusive call do not appear. The source made the active and inactive calls. Unless noted, the call rests on the fitted dose curve; in most records, active means well fitted inhibition curve with a large enough effect; inconclusive means small, poorly fitted or top-dose-only effect; inactive means flat fitted curve, though single readings scatter.

What was measured:
[1] = qHTS drug screen for cell cycle checkpoint inhibitors in PARPi-resistant BRCA-mutant ovarian cancer cell lines. (AID 1963452; calls by dose curve); settings: PEO1/OlaR viability, CellTiter-Glo luminescence, 96 h, stronger effect = lower value
Outline: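 PEO1, PEO4 and PEO1/OlaR ovarian cancer cells, 600 per well, exposed 96 h at 37C to a dilution series. Viability read by CellTiter-Glo luminescence, normalized to DMSO and empty wells; activity summarized as Z-AUC.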

[2] = qHTS profiling for inhibitors of Plasmodium falciparum proliferation (AID 504749); further: nearly all actives have a fitted effect of over 60% in size; further: potency means the concentration at half of the fitted maximal effect;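 on activity, negative = inhibition: 0% = DMSO vehicle and full inhibition = artemisinin control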; settings: P. falciparum in erythrocytes, SYBR Green DNA, 72 h
Outline: (§1)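 SYBR Green fluorescence of parasite DNA, read after lysis and overnight dark incubation, measured growth over 72 h in erythrocyte culture at 0.3% parasitemia and 2.5% hematocrit. Data normalised to DMSO and 0.29 uM artemisinin, with plate-drift correction.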

3D7 = test: as above; settings: P. falciparum in erythrocytes, SYBR Green DNA, 72 h; series mostly up to 28.7 µM
Outline: as §1

7G8 = test: as above; settings: P. falciparum in erythrocytes, SYBR Green DNA, 72 h; series mostly up to 28.7 µM
Outline: as §1

AA1029 = test: as above; settings: P. falciparum in erythrocytes, SYBR Green DNA, 72 h; series mostly up to 28.7 µM
Outline: as §1

AS120 = test: as above; settings: P. falciparum in erythrocytes, SYBR Green DNA, 72 h; series mostly up to 28.7 µM
Outline: as §1

ATS189 = test: as above; settings: P. falciparum in erythrocytes, SYBR Green DNA, 72 h; series mostly up to 28.7 µM
Outline: as §1

ATS95 = test: as above; settings: P. falciparum in erythrocytes, SYBR Green DNA, 72 h; series mostly up to 28.7 µM
Outline: as §1

C2A = test: as above; settings: P. falciparum in erythrocytes, SYBR Green DNA, 72 h; series mostly up to 28.7 µM
Outline: as §1

CP185 = test: as above; settings: P. falciparum in erythrocytes, SYBR Green DNA, 72 h; series mostly up to 28.7 µM
Outline: as §1

CP191 = test: as above; settings: P. falciparum in erythrocytes, SYBR Green DNA, 72 h; series mostly up to 28.7 µM
Outline: as §1

CP192 = test: as above; settings: P. falciparum in erythrocytes, SYBR Green DNA, 72 h; series mostly up to 28.7 µM
Outline: as §1

[3] = qHTS for identification of novel therapeutic agents for treatment of microphthalmiaassociated transcription factor (MiT) renal cell carcinoma (RCC) (AID 1963991); settings: CellTiter-Glo, 48 h, stronger effect = lower value
Outline: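 Three TFE3-fusion RCC lines (UOK109, UOK124, UOK145), 500 cells/well in complete medium, were treated with MIPE 4.0 compounds for 48 hours at 37 C. Viability was by CellTiter-Glo luminescence, normalized to DMSO (100%) and empty wells (0%); curves fitted over 11 concentrations.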

[4] = measured here: PEO1 parental Z-AUC
[5] = at 28.7 µM (top of the series), parasite line A
[6] = at 28.7 µM (top of the series), parasite line B
[7] = TFE3-RCC UOK109 viability, measured here: UOK109 Z-AUC
[8] = TFE3-RCC viability, measured here: UOK124 Z-AUC
[9] = TFE3-RCC viability, measured here: UOK145 Z-AUC

COc1cc2c(c(OC)c1OC)-c1ccc(OC)c(=O)cc1[C@@H](NC(C)=O)CC2
inactive: Z-AUC [1] -0.869 | activity, negative = inhibition [2, 5] -2.78% | activity, negative = inhibition [2, 6] 6.74% | Potency (3D7) | Potency (7G8) | Potency (AA1029) | Potency (AS120) | Potency (ATS189) | Potency (ATS95) | Potency (C2A) | Potency (CP185) | Potency (CP191) | Potency (CP192)
-1.62: Z-AUC ([1]; measured here: PEO4 Z-AUC)
-1.12: Z-AUC [1, 4]

Cc1cnc(C(=O)NCCc2ccc(S(=O)(=O)NC(=O)NC3CCCCC3)cc2)cn1
0.444: Z-AUC ([1]; measured here: PEO4 Z-AUC)
inactive: Z-AUC [1] 0.935 | activity, negative = inhibition [2, 5] 8.33% | activity, negative = inhibition [2, 6] 4.07% | Potency (3D7) | Potency (7G8) | Potency (AA1029) | Potency (AS120) | Potency (ATS189) | Potency (ATS95) | Potency (C2A) | Potency (CP185) | Potency (CP191) | Potency (CP192)
0.686: Z-AUC [1, 4]

O=c1c(-c2ccc(O)cc2)coc2cc(O)cc(O)c12
-0.435: Z-AUC ([1]; measured here: PEO4 Z-AUC)
inactive: Z-AUC [1] 0.848 | activity, negative = inhibition [2, 5] -2.63% | activity, negative = inhibition [2, 6] -14.6% | Potency (3D7) | Potency (7G8) | Potency (AA1029) | Potency (AS120) | Potency (ATS189) | Potency (ATS95) | Potency (C2A) | Potency (CP185) | Potency (CP191) | Potency (CP192)
0.793: Z-AUC [1, 4]

O=C1N(c2ccccc2)c2ccccc2C1(Cc1ccncc1)Cc1ccncc1
inactive: Z-AUC [1] -0.0273 | activity, negative = inhibition [2, 5] 1.98% | activity, negative = inhibition [2, 6] -9.11% | Potency (3D7) | Potency (AA1029) | Potency (AS120) | Potency (ATS189) | Potency (ATS95) | Potency (C2A) | Potency (CP185) | Potency (CP191) | Potency (CP192)
0.797: Z-AUC ([1]; measured here: PEO4 Z-AUC)
0.843: Z-AUC [1, 4]
active: Potency (7G8) 8.91 µM

Cc1ccc(C(=O)Nc2ccc(S(=O)(=O)O)c3cc(S(=O)(=O)O)cc(S(=O)(=O)O)c23)cc1NC(=O)c1cccc(NC(=O)Nc2cccc(C(=O)Nc3cc(C(=O)Nc4ccc(S(=O)(=O)O)c5cc(S(=O)(=O)O)cc(S(=O)(=O)O)c45)ccc3C)c2)c1
0.677: Z-AUC ([1]; measured here: PEO4 Z-AUC)
0.903: Z-AUC [1, 4]
-1.39: z-score [3, 8]
0.0489: z-score [3, 7]
-0.47: z-score [3, 9]
inactive: Z-AUC [1] 0.147 | Potency (3D7) | Potency (7G8) | Potency (ATS189) | Potency (C2A) | Potency (CP185) | Potency (CP191) | Potency (CP192)

CS(=O)(=O)CCNCc1ccc(-c2ccc3ncnc(Nc4ccc(OCc5cccc(F)c5)c(Cl)c4)c3c2)o1
inactive: Z-AUC [1] 0.292 | activity, negative = inhibition [2, 5] 6.38% | activity, negative = inhibition [2, 6] -5.13% | Potency (3D7) | Potency (7G8) | Potency (AA1029) | Potency (AS120) | Potency (ATS189) | Potency (ATS95) | Potency (C2A) | Potency (CP185) | Potency (CP191) | Potency (CP192)
0.248: Z-AUC [1, 4]
0.473: Z-AUC ([1]; measured here: PEO4 Z-AUC)

NS(=O)(=O)c1cc2c(cc1Cl)NCNS2(=O)=O
0.437: z-score [3, 9]
1.34: Z-AUC [1, 4]
1.57: Z-AUC ([1]; measured here: PEO4 Z-AUC)
0.843: z-score [3, 8]
0.106: z-score [3, 7]
inactive: Z-AUC [1] 1.17 | activity, negative = inhibition [2, 5] 1.79% | activity, negative = inhibition [2, 6] 14.1% | Potency (3D7) | Potency (7G8) | Potency (AA1029) | Potency (AS120) | Potency (ATS189) | Potency (ATS95) | Potency (C2A) | Potency (CP185) | Potency (CP191) | Potency (CP192)

C[C@](N)(Cc1ccc(O)c(O)c1)C(=O)O
0.112: z-score [3, 7]
1.39: Z-AUC [1, 4]
inactive: Z-AUC [1] 0.359 | activity, negative = inhibition [2, 5] 5.92% | activity, negative = inhibition [2, 6] -9.27% | Potency (3D7) | Potency (7G8) | Potency (AA1029) | Potency (AS120) | Potency (ATS189) | Potency (ATS95) | Potency (C2A) | Potency (CP185) | Potency (CP191) | Potency (CP192)
-0.114: z-score [3, 8]
1.22: Z-AUC ([1]; measured here: PEO4 Z-AUC)
-0.0394: z-score [3, 9]

Cc1cc(C(C)(C)C)c(O)c(C)c1CC1=NCCN1
0.695: Z-AUC ([1]; measured here: PEO4 Z-AUC)
0.384: z-score [3, 7]
0.68: Z-AUC [1, 4]
inactive: Z-AUC [1] 1.21 | activity, negative = inhibition [2, 5] -4.77% | activity, negative = inhibition [2, 6] -3.69% | Potency (3D7) | Potency (7G8) | Potency (AA1029) | Potency (AS120) | Potency (ATS189) | Potency (ATS95) | Potency (C2A) | Potency (CP185) | Potency (CP191) | Potency (CP192)
0.625: z-score [3, 8]
1.63: z-score [3, 9]

CC[N+](CC)(CC)CCOc1cccc(OCC[N+](CC)(CC)CC)c1OCC[N+](CC)(CC)CC
0.846: Z-AUC [1, 4]
0.666: Z-AUC ([1]; measured here: PEO4 Z-AUC)
-0.103: z-score [3, 9]
inactive: Z-AUC [1] 0.722 | activity, negative = inhibition [2, 5] -0.0275% | activity, negative = inhibition [2, 6] 10.3% | Potency (3D7) | Potency (7G8) | Potency (AA1029) | Potency (AS120) | Potency (ATS189) | Potency (ATS95) | Potency (C2A) | Potency (CP185) | Potency (CP191) | Potency (CP192)
0.0594: z-score [3, 7]
0.771: z-score [3, 8]

Cn1cnc2c1c(=O)[nH]c(=O)n2C
inactive: Z-AUC [1] -0.393 | activity, negative = inhibition [2, 5] 1.87% | activity, negative = inhibition [2, 6] -0.248% | Potency (3D7) | Potency (7G8) | Potency (AA1029) | Potency (AS120) | Potency (ATS189) | Potency (ATS95) | Potency (C2A) | Potency (CP185) | Potency (CP191) | Potency (CP192)
-0.709: Z-AUC ([1]; measured here: PEO4 Z-AUC)
-0.653: Z-AUC [1, 4]

CC12CC3CC(C)(C1)CC(N)(C3)C2
inactive: Z-AUC [1] 1.05 | activity, negative = inhibition [2, 5] 13.9% | activity, negative = inhibition [2, 6] 1.67% | Potency (3D7) | Potency (AS120) | Potency (ATS189) | Potency (C2A) | Potency (CP185) | Potency (CP191) | Potency (CP192)
0.978: Z-AUC [1, 4]
0.935: Z-AUC ([1]; measured here: PEO4 Z-AUC)
active: Potency (7G8) 8.91 µM | Potency (AA1029) 10 µM

CNCCCC12CCC(c3ccccc31)c1ccccc12
active: Potency (7G8) 10 µM
inactive: Z-AUC [1] -0.42 | activity, negative = inhibition [2, 5] 0.742% | activity, negative = inhibition [2, 6] -2.12% | Potency (3D7) | Potency (AA1029) | Potency (AS120) | Potency (ATS189) | Potency (C2A) | Potency (CP185) | Potency (CP192)
0.397: Z-AUC [1, 4]
0.261: Z-AUC ([1]; measured here: PEO4 Z-AUC)

Nc1nc2c(ncn2COC(CO)CO)c(=O)[nH]1
inactive: Z-AUC [1] 1.34 | activity, negative = inhibition ([2]; at 12.8 µM (top of the series), parasite line A) -0.332% | activity, negative = inhibition ([2]; at 12.8 µM (top of the series), parasite line B) 8.95% | Potency (3D7) | Potency (7G8) | Potency (AA1029) | Potency (AS120) | Potency (ATS189) | Potency (ATS95) | Potency (C2A) | Potency (CP185) | Potency (CP191) | Potency (CP192)
1.36: Z-AUC [1, 4]
1.37: Z-AUC ([1]; measured here: PEO4 Z-AUC)
